# Records with an inconclusive call do not appear. Calls of active or inactive are those of the source. Rule for the calls, unless noted: active = hit-call score of the fitted dose curve at least 0.9, where 1 is the maximum; inactive = score below 0.9.
# Tests used:
# [1] = biological target: Cellular tumor antigen p53 (Homo sapiens) (UniProt P04637); experiment: TOX21_p53_BLA_p2_ratio: Tox21 HCT-116 p53 Agonism Beta-lactamase Assay, Ratio, Phase 2 (AID 2283592; active = hit-call score of the fitted dose curve at least 0.9, where 1 is the maximum)
# Chain of Cellular tumor antigen p53 (Homo sapiens) (P04637 whole entry, looked up): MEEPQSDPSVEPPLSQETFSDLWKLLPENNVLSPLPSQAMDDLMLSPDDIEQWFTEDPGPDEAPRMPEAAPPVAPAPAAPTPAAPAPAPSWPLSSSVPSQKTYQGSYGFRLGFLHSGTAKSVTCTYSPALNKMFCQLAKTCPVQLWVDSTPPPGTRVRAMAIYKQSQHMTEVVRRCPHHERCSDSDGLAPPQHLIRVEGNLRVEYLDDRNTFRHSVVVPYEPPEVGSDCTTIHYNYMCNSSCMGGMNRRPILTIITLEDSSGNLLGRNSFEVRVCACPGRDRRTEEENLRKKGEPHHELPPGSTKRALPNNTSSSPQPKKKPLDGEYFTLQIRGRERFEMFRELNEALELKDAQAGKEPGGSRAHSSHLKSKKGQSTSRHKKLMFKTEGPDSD
# Summary of the method: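 An inducible beta-lactamase reporter in HCT116 cells signals p53 pathway activation. After 16 h chemical exposure at 37C, cells load CCF4-AM substrate for 2 h at room temperature; activity is the cleaved/uncleaved emission ratio relative to DMSO.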
# [2] = biological target: Cellular tumor antigen p53 (Homo sapiens) (UniProt P04637); experiment: TOX21_p53_BLA_p3_ratio: Tox21 HCT-116 p53 Agonism Beta-lactamase Assay, Ratio, Phase 3 (AID 2283596; active = hit-call score of the fitted dose curve at least 0.9, where 1 is the maximum)
# Summary of the method: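 HCT116 p53-bla cells (4000/well) given compound in DMSO (217-fold dilution) after 5 h, incubated 16 h at 37C. CCF4-AM substrate 2 h at room temperature; 460/530 nm emission ratio, gain fitted against DMSO.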
# [3] = biological target: Cellular tumor antigen p53 (Homo sapiens) (UniProt P04637); experiment: TOX21_p53_BLA_p5_ratio: Tox21 HCT-116 p53 Agonism Beta-lactamase Assay, Ratio, Phase 5 (AID 2283599; active = hit-call score of the fitted dose curve at least 0.9, where 1 is the maximum)
# Summary of the method: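 HCT-116 cells carrying a p53-inducible beta-lactamase reporter were seeded at 4000 cells/well and dosed after 5 h with compound in DMSO (217-fold dilution). After 16 h at 37C, CCF4-AM substrate was added for 2 h, and the 460/530 nm emission ratio was scored as gain-of-signal versus DMSO.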
# [4] = TOX21_p53_BLA_p5_viability: Viability Assessment in the Tox21 HCT-116 p53 Agonism Beta-lactamase Assay, Phase 5 (AID 2283600; active = hit-call score of the fitted dose curve at least 0.9, where 1 is the maximum)
# Summary of the method: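 Counter-readout for cytotoxicity: ATP-dependent luminescence from CellTiter-Glo, read in the beta-lactamase wells after 30 min at RT, following a 16 h compound exposure at 37C.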
# [5] = biological target: Cellular tumor antigen p53 (Homo sapiens) (UniProt P04637); experiment: TOX21_p53_BLA_p4_ratio: Tox21 HCT-116 p53 Agonism Beta-lactamase Assay, Ratio, Phase 4 (AID 2283601; active = hit-call score of the fitted dose curve at least 0.9, where 1 is the maximum)
# Summary of the method: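 HCT116 cells carrying an inducible beta-lactamase reporter were plated at 4000 cells/well, rested 5 h, then exposed to compounds in DMSO (217-fold dilution) for 16 h at 37C. CCF4-AM substrate was loaded 2 h at room temperature; 460/530 nm emission ratio scored gain-of-signal versus DMSO.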
# [6] = CCTE_Shafer_MEA_dev_firing_rate_mean: CCTE's Neural Network Formation Assay for Mean Firing Rate, Shafer Lab (AID 2284031)
# Summary of the method: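 Developing rat cortical networks on MEA plates undergo 12-day compound exposure. Firing frequency, averaged across active electrodes, is integrated as area under the curve over four recording days, referenced to DMSO.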
# [7] = CCTE_Shafer_MEA_dev_per_burst_spike_percent: CCTE's Neural Network Formation Assay for Percent of Spikes in a Burst, Shafer Lab (AID 2284032);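 note: fitted as a decrease in burst spike percentage below DMSO baseline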
# Summary of the method: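 Rat primary cortical neurons on 16-electrode MEA wells, dosed from plating day 0 for 12 days with renewal on DIV 5 and 9; spikes-in-bursts percentage averaged over bursting electrodes, collapsed as AUC across days 5, 7, 9, 12; loss direction versus DMSO.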
# [8] = CCTE_Shafer_MEA_dev_active_electrodes_number: CCTE's Neural Network Formation Assay for Number of Active Electrodes, Shafer Lab (AID 2284040; active = hit-call score of the fitted dose curve at least 0.9, where 1 is the maximum;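 note: potency for loss of active electrodes versus DMSO so lower counts are hits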)
# Summary of the method: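 Rat cortical primary cultures, 1.5 x 10^5 cells/well, PEI-coated MEA, laminin drop. Continuous exposure DIV 0–12; full media/compound change DIV 5, 9. Readout: electrodes with mean firing ≥5 spikes/min; AUC across days; loss vs DMSO.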
# [9] = CCTE_Shafer_MEA_dev_burst_rate: CCTE's Neural Network Formation Assay for Burst Rate, Shafer Lab (AID 2284042)
# Summary of the method: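 Rat primary cortical cultures on PEI/laminin MEA; compound from plating, re-dosed at DIV 5, 9 media change. Single-electrode bursts/recording length, well mean of active electrodes; AUC over DIV 5–12 recordings; loss-of-signal vs DMSO.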
# [10] = CCTE_Shafer_MEA_dev_bursting_electrodes_number: CCTE's Neural Network Formation Assay for Number of Bursting Electrodes, Shafer Lab (AID 2284043; active = hit-call score of the fitted dose curve at least 0.9, where 1 is the maximum;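 note: potency is for loss of bursting electrodes relative to DMSO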)
# Summary of the method: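 Primary rat cortical neurons were cultured on PEI-coated 48-well MEA plates (16 electrodes/well) and exposed from plating through day 12, with compound renewed at feeds on DIV 5 and 9. Electrodes bursting ≥1 per 2 min were counted on DIV 5, 7, 9, 12; trapezoidal AUC taken.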
# [11] = CCTE_Shafer_MEA_dev_per_burst_interspike_interval: CCTE's Neural Network Formation Assay for Burst Interspike Interval, Shafer Lab (AID 2284044);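 note: mean spike spacing inside bursts as AUC over recordings on days 5 7 9 12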
# Summary of the method: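 Developmental network-formation MEA in primary rat cortical cultures with exposure spanning days 0–12. Within-burst ISI is averaged per well and integrated across recording days by area under the curve, with DMSO as negative control baseline.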
# [12] = CCTE_Shafer_MEA_dev_burst_duration_mean: CCTE's Neural Network Formation Assay for Mean Burst Duration, Shafer Lab (AID 2284045)
# Summary of the method: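 Primary rat cortical neurons on PEI-coated 16-electrode MEA wells, exposed from plating through day 12 with compound renewed at DIV 5 and 9; spontaneous activity recorded days 5, 7, 9, 12. Well-mean burst duration collapsed as trapezoidal AUC, fitted for loss versus DMSO.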
# [13] = CCTE_Shafer_MEA_dev_interburst_interval_mean: CCTE's Neural Network Formation Assay for Mean Interburst Interval, Shafer Lab (AID 2284046);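 note: well-mean interburst interval of bursting electrodes as AUC over four recording days; curve fitted for decrease in interburst interval relative to DMSO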
# Summary of the method: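 Rat cortical neurons, 1.5 x 10^5 cells/well, 48-well MEA; compound from day 0 through DIV 12, media and treatment renewed DIV 5/9. Recordings DIV 5, 7, 9, 12; well-mean interburst interval → trapezoidal AUC, loss direction vs DMSO.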
# [14] = CCTE_Shafer_MEA_dev_inter_network_spike_interval_mean: CCTE's Neural Network Formation Assay for Mean Inter-network Spike Interval, Shafer Lab (AID 2284047)
# Summary of the method: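 Primary rat cortical neurons on PEI-coated 48-well MEAs (16 electrodes/well) were exposed from plating day 0 to DIV 12, with dosing renewed at DIV 5 and 9. Recordings at DIV 5, 7, 9, 12 were collapsed by trapezoidal AUC, loss-of-signal fit vs DMSO.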
# [15] = CCTE_Shafer_MEA_dev_network_spike_number: CCTE's Neural Network Formation Assay for Number of Network Spikes, Shafer Lab (AID 2284048);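 note: synchronized bursts across electrodes counted on days 5 7 9 12 and integrated as AUC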
# Summary of the method: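 Primary rat cortical neurons were seeded at 1.5 x 10^5 cells/well on PEI-coated 16-electrode MEA wells with laminin, exposed from plating day 0, compound renewed at DIV 5 and 9. Network spikes were recorded on days 5, 7, 9, 12 and summarized as trapezoidal AUC versus DMSO.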
# [16] = CCTE_Shafer_MEA_dev_network_spike_peak: CCTE's Neural Network Formation Assay for Mean Number of Electrodes in Network Spike, Shafer Lab (AID 2284049)
# Summary of the method: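 Continuous 12-day exposure of rat cortical cultures, starting at plating, on MEA plates. Endpoint: electrodes participating in network-spike peaks, AUC across DIV 5–12, DMSO as negative control.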
# [17] = CCTE_Shafer_MEA_dev_spike_duration_mean: CCTE's Neural Network Formation Assay for Mean Spike Duration, Shafer Lab (AID 2284051);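 note: mean network spike duration pooled as area under curve over DIV 5 to 12 recordings; potency for a decrease in mean network spike duration versus DMSO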
# Summary of the method: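 Rat cortical primary cultures, 48-well MEA (16 electrodes/well); compound from plating, renewed DIV 5, 9. Network spike duration (AxIS adaptive detector) recorded DIV 5/7/9/12, combined as trapezoidal AUC; loss direction vs DMSO.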
# [18] = CCTE_Shafer_MEA_dev_network_spike_duration_std: CCTE's Neural Network Formation Assay for Standard Deviation of Network Spike Duration, Shafer Lab (AID 2284052);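 note: area under curve of spike duration SD across recording days 5 to 12; hits are decreases in network spike duration SD versus DMSO vehicle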
# Summary of the method: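 Rat cortical cultures, 1.5 x 10^5 cells/well, exposed continuously from plating to DIV 12 with media/compound renewal at DIV 5, 9. Spontaneous activity recorded DIV 5/7/9/12, AxIS adaptive spike detector; AUC across days; negative direction vs DMSO.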
# [19] = CCTE_Shafer_MEA_dev_per_network_spike_spike_number_mean: CCTE's Neural Network Formation Assay for Mean Number of Spikes in a Network Spike, Shafer Lab (AID 2284053)
# Summary of the method: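 Rat cortical primary cultures on 48-well MEA; compound from day 0, re-dosed with full media change DIV 5, 9. Recorded DIV 5, 7, 9, 12; spikes in 0.05 s window at network-spike peak ÷ total network spikes; AUC; loss vs DMSO.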
# [20] = CCTE_Shafer_MEA_dev_per_network_spike_spike_percent: CCTE's Neural Network Formation Assay for Percent of Spikes in a Network Spike, Shafer Lab (AID 2284054)
# Summary of the method: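 Primary rat cortical neurons on 16-electrode MEA wells (PEI-coated, laminin at plating), exposed from day 0 with renewal at DIV 5 and 9; spikes within 0.05 s of network-spike peaks over total spikes, AUC across days 5, 7, 9, 12.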
# [21] = CCTE_Shafer_MEA_dev_LDH: CCTE's Lactate Dehydrogenase Assay for Cytotoxicity in the Neural Network Formation Assay, Shafer Lab (AID 2284068; active = hit-call score of the fitted dose curve at least 0.9, where 1 is the maximum;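 note: exposure for twelve days from plating with re-dosing on DIV 5 and 9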)
# Summary of the method: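 Rat cortical primary neurons, MEA culture; dosing day 0–12, full medium plus compound exchange DIV 5, 9. Read-out: LDH enzyme activity, spectrophotometric. DMSO = negative control/baseline; signal loss → cytotoxicity.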
# [22] = CCTE_Shafer_MEA_dev_AB: CCTE's Alamar Blue Assay for Cytotoxicity in the Neural Network Formation Assay, Shafer Lab (AID 2284083; active = hit-call score of the fitted dose curve at least 0.9, where 1 is the maximum;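 note: resazurin reduction fluorescence as viability of cultured neurons; twelve days of exposure from plating with re-dosing on DIV 5 and 9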)
# Summary of the method: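 Rat cortical primary cultures, 1.5 x 10^5 cells/well on MEA; continuous compound exposure over 12 days of network development, re-dosed with full medium change DIV 5 and 9. Alamar Blue fluorescence; loss of signal = cytotoxicity vs DMSO baseline.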
# [23] = CCTE_Shafer_MEA_dev_mutual_information_norm: CCTE's Neural Network Formation Assay for Mutual Information Normalization, Shafer Lab (AID 2284091)
# Summary of the method: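 Rat cortical cultures, 48-well MEA, continuous exposure DIV 0–12 with full media/compound change DIV 5 and 9. Readout: inter-electrode mutual information, AxIS adaptive spike detection; AUC across DIV 5/7/9/12 recordings; DMSO baseline, negative fitting direction.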
# [24] = CCTE_Mundy_HCI_Cortical_Synap_Neur_Matur_NeuriteSpotCountPerNeuriteLength: CCTE's Synaptogenesis and Neurite Maturation Assay in rat cortical cells for Neurite Spot Count per Neurite Length, Mundy Lab (AID 2284210)
# Summary of the method: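 Rat primary cortical cultures, glia arrested with AraC at DIV 5, were dosed with media change at DIV 7 and fixed at DIV 12. Synaptophysin puncta per MAP2-labelled neurite length were quantified by high-content imaging versus DMSO.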
# [25] = CCTE_Mundy_HCI_Cortical_NOG_NeuriteLength: CCTE's Neurite Outgrowth Assay in rat cortical cells for Neurite Length, Mundy Lab (AID 2284213)
# Summary of the method: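 Neurite length was read by high-content imaging of βIII-tubulin-labelled neurites in rat primary cortical cultures. Activity was fitted relative to DMSO.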
# [26] = CCTE_Mundy_HCI_Cortical_Synap_Neur_Matur_NeuriteLength: CCTE's Synaptogenesis and Neurite Maturation Assay in rat cortical cells for Neurite Length, Mundy Lab (AID 2284214)
# Summary of the method: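 Neurite length in rat primary cortical cultures is imaged after MAP2, synaptophysin and Hoechst staining. Dosing starts DIV 7, ending DIV 12; DMSO serves as negative control and baseline.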
# [27] = CCTE_Mundy_HCI_Cortical_Synap_Neur_Matur_SynapseCount: CCTE's Synaptogenesis and Neurite Maturation Assay in rat cortical cells for Synapse Count, Mundy Lab (AID 2284218)
# Summary of the method: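 Synapse count per neuron is measured in rat cortical neurons exposed to chemicals between DIV 7 and DIV 12, with glial growth arrested by AraC at DIV 5. Synaptophysin and MAP2 staining is imaged automatically; activity is fitted relative to DMSO.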
# [28] = CCTE_Mundy_HCI_hN2_NOG_NeuriteCount: CCTE's Neurite Outgrowth Assay in human hN2 cells for Neurite Count, Mundy Lab (AID 2284219; active = hit-call score of the fitted dose curve at least 0.9, where 1 is the maximum)
# Summary of the method: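 In this morphology assay, hNP1-derived neurons received test chemical 2 h post-plating and were fixed two days later in warm paraformaldehyde/sucrose containing Hoechst 33342. Neurites, labelled by rabbit anti-βIII-tubulin (1:800) and Alexa Fluor-488 (1:500), were counted automatically.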
# [29] = CCTE_Mundy_HCI_hN2_NOG_NeuriteLength: CCTE's Neurite Outgrowth Assay in human hN2 cells for Neurite Length, Mundy Lab (AID 2284220; active = hit-call score of the fitted dose curve at least 0.9, where 1 is the maximum)
# Summary of the method: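 Using βIII-tubulin immunofluorescence and Hoechst nuclear counterstain, this component quantifies neurite length in hNP1-derived neurons.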
# [30] = CCTE_Mundy_HCI_hN2_NOG_NeuronCount: CCTE's Neurite Outgrowth Assay in human hN2 cells for Neuron Count, Mundy Lab (AID 2284221; active = hit-call score of the fitted dose curve at least 0.9, where 1 is the maximum)
# Summary of the method: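 Read-out is the number of betaIII-tubulin-positive neurons imaged by automated high-content analysis, with DMSO as negative control.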
# [31] = CCTE_Mundy_HCI_Cortical_Synap_Neur_Matur_CellBodySpotCount: CCTE's Synaptogenesis and Neurite Maturation Assay in rat cortical cells for Cell Body Spot Count, Mundy Lab (AID 2284223)
# Summary of the method: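 Synapse number at neuronal cell bodies was quantified as synaptophysin puncta per neuron in rat cortical cultures exposed from DIV 7 to DIV 12. Values were normalised to DMSO.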
# [32] = CCTE_Mundy_HCI_Cortical_NOG_NeuronCount: CCTE's Neurite Outgrowth Assay in rat cortical cells for Neuron Count, Mundy Lab (AID 2284236; active = hit-call score of the fitted dose curve at least 0.9, where 1 is the maximum;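 note: neurons counted by imaging betaIII-tubulin and Hoechst stained cortical cells; cells exposed to compound for about 48 hours before fixation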)
# Summary of the method: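 Read-out: neuron number by high-content imaging of betaIII-tubulin (Alexa Fluor-488) and Hoechst-labelled rat primary cortical cells.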
# [33] = CCTE_Mundy_HCI_hNP1_Casp3_7: CCTE's Caspase-Glo 3/7 Assay in human neuroprogenitor cells for Apoptosis, Mundy Lab (AID 2284240)
# Summary of the method: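 Neuroepithelial-lineage stem cells from WA09 embryonic cells were treated with chemicals after 40–44 h of culture. Twenty-four hours later, caspase-3/7 activation was detected luminescently after a 30 min room-temperature reagent step, with DMSO as baseline.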
smiles,measurement,setting,value
CN1C(=O)CN=C(c2ccccc2)c2cc(Cl)ccc21,outcome,[1],inactive
same,outcome,[2],inactive
same,outcome,[3],inactive
same,outcome,[4],inactive
same,outcome,[5],inactive
same,outcome,[6],inactive
same,AC50,[7],3.62 µM (active)
same,AC50,[8],15 µM (active)
same,outcome,[9],inactive
same,AC50,[10],4.58 µM (active)
same,outcome,[11],inactive
same,outcome,[12],inactive
same,outcome,[13],inactive
same,outcome,[14],inactive
same,outcome,[15],inactive
same,outcome,[16],inactive
same,AC50,[17],3.06 µM (active)
same,outcome,[18],inactive
same,outcome,[19],inactive
same,AC50,[20],15 µM (active)
same,outcome,[21],inactive
same,outcome,[22],inactive
same,outcome,[23],inactive
same,outcome,[24],inactive
same,outcome,[25],inactive
same,outcome,[26],inactive
same,outcome,[27],inactive
same,outcome,[28],inactive
same,outcome,[29],inactive
same,outcome,[30],inactive
same,outcome,[31],inactive
same,outcome,[32],inactive
same,AC50,[33],23 µM (active)
